Several values for one entry are separate records, joined by “and”; a condition that tells them apart may be missing. Equal entries are not always repeated. Results filed as inconclusive are left out. The source holds several records for some structures; these can differ, active in one and inactive in another. Activity calls are given as the source filed them. Unless noted, the call rests on the fitted dose curve; in most records, active means well fitted curve in the direction sought with a large enough effect in the repeat runs; inconclusive means weak or mixed curves; inactive means no such curve, though single readings can be large; an effect the other way counts as inactive or inconclusive.
What was measured:
[1] = qHTS assay to identify small molecule antagonists of the androgen receptor (AR) signaling pathway using the MDA cell line in the presence of 0.5 nM R1881 - cell viability counter screen (AID 1259242); further: nearly all actives have a fitted effect of over 45% in size; further: potency means the concentration at half of the fitted maximal effect
How it was run: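 Live-cell protease fluorescence, CellTiter-Fluor, 30 min at 37C. Cells: MDA-kb2, 3,000/well, preincubated 5 hr. Compounds plus 0.5 nM R1881 final, 16 hr, 37C, 0% CO2.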

[2] = molecular target: Estrogen receptor (Homo sapiens) (UniProt P03372); test: qHTS assay to identify small molecule antagonists of the estrogen receptor alpha (ER-alpha) signaling pathway using the BG1 cell line in the presence of 0.1 nM 17-beta-estradiol (AID 1259244); further: nearly all actives have a fitted effect of over 50% in size; further: potency means the concentration at half of the fitted maximal effect
Sequence of Estrogen receptor (Homo sapiens) (P03372 whole entry, looked up): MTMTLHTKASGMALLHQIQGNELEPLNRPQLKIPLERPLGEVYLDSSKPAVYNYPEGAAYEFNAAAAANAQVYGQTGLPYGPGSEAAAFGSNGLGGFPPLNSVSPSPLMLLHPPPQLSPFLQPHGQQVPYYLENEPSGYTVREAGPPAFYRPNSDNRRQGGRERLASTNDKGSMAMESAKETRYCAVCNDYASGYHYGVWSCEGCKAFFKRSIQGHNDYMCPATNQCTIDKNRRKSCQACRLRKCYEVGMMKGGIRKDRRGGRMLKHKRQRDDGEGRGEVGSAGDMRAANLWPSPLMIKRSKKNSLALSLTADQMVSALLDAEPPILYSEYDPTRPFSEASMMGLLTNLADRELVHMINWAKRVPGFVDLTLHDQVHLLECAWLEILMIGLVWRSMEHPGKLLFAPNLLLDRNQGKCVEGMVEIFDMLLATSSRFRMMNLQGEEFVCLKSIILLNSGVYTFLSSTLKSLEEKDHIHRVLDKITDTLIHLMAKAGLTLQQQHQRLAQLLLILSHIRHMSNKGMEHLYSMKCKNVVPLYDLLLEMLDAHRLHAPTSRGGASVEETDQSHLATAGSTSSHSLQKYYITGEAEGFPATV
How it was run: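 Luminescence after ONE-Glo (30 min, room temperature) measured ERE-luciferase activity in VM7Luc4E2 cells treated 22 h with compound and 0.1 nM final 17beta-estradiol as stimulator.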

[3] = qHTS assay to identify small molecule HDAC inhibitors (AID 1259364);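 further: wild-type HCT-116 cells with endogenous class I/II HDAC activity; top concentration of the series differs between compounds; nearly all actives have a fitted effect of over 45% in size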
How it was run: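 HCT-116 (wild type), 1,500 cells/well, overnight; compound 2 hr 37C 5% CO2; HDAC-Glo I/II reagent 30 min RT; luminescence readout.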

[4] = qHTS assay to identify small molecule HDAC inhibitors - cell viability counter screen (AID 1259365); further: series mostly up to about 92 µM; nearly all actives have a fitted effect of over 50% in size
How it was run: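 HCT-116 (wild type), 1,500 cells/well, overnight 37C/5% CO2; compound in DMSO 2hr; CellTiter-Glo 30min RT; luminescence read.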

[5] = qHTS assay to identify small molecule agonists of the sonic hedgehog signaling (Shh) pathway - cell viability counter screen (AID 1259366); further: nearly all actives have a fitted effect of over 50% in size; further: potency means the concentration at half of the fitted maximal effect
How it was run: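 CellTiter-Fluor fluorescence read-out, 1 hr at 37C, added after 23hr compound exposure. Cells: 3T3 Gli1-Luc, an NIH/3T3 clone with stably integrated Gli1-Luc reporter, plated 4hr before compound.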

[6] = qHTS assay to identify small molecule antagonists of the sonic hedgehog signaling (Shh) pathway - cell viability counter screen (AID 1259367); further: nearly all actives have a fitted effect of over 55% in size; further: potency means the concentration at half of the fitted maximal effect
How it was run: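 Cytotoxicity was assessed in parallel with Shh reporter activity by measuring live-cell protease fluorescence (CellTiter-Fluor) in NIH/3T3 cells stably carrying Gli1-Luc, treated with compound under conditioned medium stimulation for 23 hr plus 1 hr reagent incubation.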

[7] = qHTS assay to identify small molecule agonists of the sonic hedgehog signaling (Shh) pathway (AID 1259368; calls by dose curve;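 further: NIH/3T3-derived 3T3Gli1-Luc cells carrying a stable Gli1-driven firefly luciferase reporter; series mostly up to about 92 µM; nearly all actives have a fitted effect of over 15% in size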)
How it was run: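 Read-out: firefly luciferase luminescence from a Gli1 response element reporter stably integrated in NIH/3T3-derived 3T3Gli1-Luc cells, measured 30 min at room temperature after reagent addition. Compound exposure lasted 24 hr at 37 C, 5% CO2.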

[8] = qHTS assay to identify small molecule antagonists of the sonic hedgehog signaling (Shh) pathway (AID 1259369; calls by dose curve; further: nearly all actives have a fitted effect of over 45% in size; further: potency means the concentration at half of the fitted maximal effect)
How it was run: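 Luminescence readout: firefly Luc under Gli1 response element in 3T3Gli1-Luc cells (NIH/3T3 clone). Antagonist mode, stimulation by conditioned medium; compound exposure 24hr at 37 C, 5% CO2.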

[9] = qHTS assay to identify small molecule phospholipidosis (PLD) inducers (AID 1259344; active means well fitted curve in the direction sought with a large enough effect; an effect the other way counts as inactive or inconclusive)
How it was run: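 Cells (HepG2, 900 per well) attach for 4 h, receive LipidTOX Red and compound together, incubate 24 h at 37 C, are fixed 30 min with paraformaldehyde/Hoechst, then imaged at one site per well.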
On the % scale 0 is the no-effect control and ±100 the full control effect.

OCCN1CCNCC1
inactive: Potency [1] | Potency [2] | Potency [3] | Potency [4] | Potency [5] | Potency [6] | Potency [7] | Potency [8]

CC(=O)OCC1=C(C(=O)O)N2C(=O)[C@@H](NC(=O)Cc3cccs3)[C@H]2SC1
inactive: Potency [1] | Potency [9] | Potency [3] | Potency [4] | Potency [5] | Potency [6] | Potency [7] | Potency [8]

N[C@@H]1CONC1=O
inactive: Potency [1] | Potency [9] | Potency [3] | Potency [4] | Potency [5] | Potency [6] | Potency [7] | Potency [8]

Cc1cccc(O)c1C
inactive: Potency [1] | Potency [2] | Potency [3] | Potency [4] | Potency [5] | Potency [6] | Potency [7] | Potency [8]

C=C(C)C(=O)O
inactive: Potency [1] | Potency [2] | Potency [3] | Potency [4] | Potency [6] | Potency [7] | Potency [8]

O=C(O)c1cn(-c2ccc(F)cc2)c2cc(N3CCNCC3)c(F)cc2c1=O
inactive: Potency [1] | Potency [9] | Potency [3] | Potency [4] | Potency [6] | Potency [7] | Potency [8]

CC(COc1ccccc1)N(CCCl)Cc1ccccc1 (stereo unspecified)
43.3 µM (active) and inactive: Potency [8]
inactive: Potency [9] | Potency [3] | Potency [4] | Potency [5] | Potency [6] | Potency [7]
55 µM (active) and inactive: Potency [1]

NC(Cc1ccc(Cl)cc1)C(=O)O (stereo unspecified)
inactive: viability change, negative = cytotoxic [1] 4.52% [at 0.349 µM] | Potency [9] | activity change, negative = inhibition [3] -0.367% [at 0.349 µM] | activity change, negative = cytotoxicity [4] 1.43% [at 0.349 µM] | viability change, negative = cytotoxic [5] 0.958% [at 0.349 µM] | viability change, negative = cytotoxic [6] 2.83% [at 0.349 µM] | activity change [7] -0.363% [at 0.349 µM, stronger effect = higher value] | activity change, negative = inhibition [8] 23.4% [at 0.349 µM]

O=C1Nc2ccccc2C1(c1ccc(O)cc1)c1ccc(O)cc1
inactive: Potency [1] | Potency [3] | Potency [4] | Potency [7]
active: Potency [2] 486 nM and 237 nM | Potency [5] 27.3 µM and 9.44 µM | Potency [6] 48.6 µM | Potency [8] 34.4 µM

CCCCCCCCCCCCCCCCCl
inactive: viability change, negative = cytotoxic [1] -2.37% [at 19 µM] | activity change, negative = inhibition [2] 26.4% [at 19 µM] | activity change, negative = inhibition [3] 11.8% [at 19 µM] | activity change, negative = cytotoxicity [4] -13.9% [at 19 µM] | viability change, negative = cytotoxic [6] -3.23% [at 19 µM] | activity change [7] -1.24% [at 18.9 µM, stronger effect = higher value] | activity change, negative = inhibition [8] 30% [at 19 µM]

CC(C)(C)NC(=O)[C@@H]1CN(Cc2cccnc2)CCN1C[C@@H](O)C[C@@H](Cc1ccccc1)C(=O)N[C@H]1c2ccccc2C[C@H]1O
inactive: Potency [1] | Potency [9] | Potency [3] | Potency [4] | Potency [7] | Potency [8]

CC1=C(C=O)C(C)(C)CC=C1
inactive: Potency [1] | Potency [3] | Potency [4] | Potency [5] | Potency [6] | Potency [7]

COc1ccc(COC(C)=O)cc1
inactive: Potency [1] | Potency [3] | Potency [4] | Potency [5] | Potency [6] | Potency [7] | Potency [8]

Cc1cccc2n[nH]nc12
inactive: Potency [1] | Potency [3] | Potency [4] | Potency [5] | Potency [6] | Potency [7] | Potency [8]

Nc1cc(S(=O)(=O)O)cc2cc(S(=O)(=O)O)cc(O)c12
inactive: Potency [1] | Potency [3] | Potency [4] | Potency [5] | Potency [7] | Potency [8]

Cc1occc(=O)c1OC(=O)C(C)C
inactive: Potency [1] | Potency [3] | Potency [4] | Potency [5] | Potency [6] | Potency [7] | Potency [8]

CC[C@H]1CN2CCc3cc(OC)c(OC)cc3[C@@H]2C[C@@H]1C[C@H]1NCCc2cc(OC)c(OC)cc21
active: Potency [5] 274 nM | Potency [6] 487 nM and 2.37 µM | Potency [8] 8.7 nM and 2.7 nM
inactive: Potency [9] | Potency [3] | Potency [4] | Potency [7]

Clc1ccc2c(c1)C(N1CCNCC1)=Nc1ccccc1O2
active: Potency [5] 24.3 µM and 13.3 µM
inactive: Potency [2] | Potency [9] | Potency [3] | Potency [4] | Potency [6] | Potency [7] | Potency [8]

From PubChem BioAssay (Tox21)
